# Screening results from PubChem.
# An excerpt weighted towards active compounds, which were near 3.3% of everything screened.
# Tau FP inhib: inhibitors of human tau fibril formation; P10636; K18 P301L tau heparin fibrillization, Alexa594 FP, 6 h; Potency, µM (series often up to 57.7 µM), inactives show at the top dose activity, negative = inhibition, hits mostly inhibitors; actives 0.39% (n = 280,000); further: nearly all actives have a fitted effect of over 55% in size
# Target sequence (P10636 561-689 P618L limits assumed): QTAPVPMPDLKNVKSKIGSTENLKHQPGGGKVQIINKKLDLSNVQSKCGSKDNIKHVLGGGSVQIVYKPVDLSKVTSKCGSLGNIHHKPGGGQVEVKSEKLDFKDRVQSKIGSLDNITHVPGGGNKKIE
#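 Human K18 P301L fragment (15 uM unlabeled plus 0.24 uM Alexa 594-labeled) in 100 mM sodium acetate pH 7 with compound, aggregation induced by 20 uM heparin for 6 hr at 37 C. ThT (30 uM) added for 1 hr, then Alexa 594 FP read.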
# Tau ThT inhib: blocks human tau fibril formation measured by thioflavin T; actives 2.1% (n = 270,000); recombinant tau K18 P301L, heparin-induced fibrillization, ThT fluorescence; P10636; Potency, µM (highest dose often 57.4 µM), inactives show top-dose activity, negative = inhibition, actives largely listed as inhibitors; AID 1460; further: nearly all actives have a fitted effect of over 55% in size
#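 Tau K18 P301L fragment (15 uM unlabeled plus 0.24 uM Alexa 594-labeled) in 100 mM sodium acetate pH 7 with compound, fibrillization induced by 20 uM heparin for 6 hr at 37 C. Thioflavin T (30 uM) added, fluorescence read after 1 hr (ex 450, em 510 nm).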
# KinaseGlo FLuc: Kinase-Glo luciferase inhibition (counter-screen); Kinase-Glo luciferase, ATP luminescence, 8 min; Potency, µM (top dose mostly 38.3 µM), inactives show top-dose activity change, negative = inhibition, hits mostly inhibitors; actives 0.28% (n = 200,000); further: nearly all actives have a fitted effect of over 60% in size
#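 Inhibition of Kinase-Glo luciferase light generation was assessed at 10 uM ATP in pH 7.2 imidazole buffer, with luminescence measured after eight minutes at ambient temperature.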
# NPSR antagonist: antagonists of human neuropeptide S receptor cAMP signaling; Q6W5P4; CHO-NPSR cells, cAMP TR-FRET, antagonist mode; Potency, µM (titrated, usually from 38.3 µM), for inactives: top-dose activity change, negative = inhibition, usual class: inhibitors; actives 1% (n = 220,000); AID 1461; further: nearly all actives have a fitted effect of over 50% in size
# Target sequence (Q6W5P4 whole entry, looked up): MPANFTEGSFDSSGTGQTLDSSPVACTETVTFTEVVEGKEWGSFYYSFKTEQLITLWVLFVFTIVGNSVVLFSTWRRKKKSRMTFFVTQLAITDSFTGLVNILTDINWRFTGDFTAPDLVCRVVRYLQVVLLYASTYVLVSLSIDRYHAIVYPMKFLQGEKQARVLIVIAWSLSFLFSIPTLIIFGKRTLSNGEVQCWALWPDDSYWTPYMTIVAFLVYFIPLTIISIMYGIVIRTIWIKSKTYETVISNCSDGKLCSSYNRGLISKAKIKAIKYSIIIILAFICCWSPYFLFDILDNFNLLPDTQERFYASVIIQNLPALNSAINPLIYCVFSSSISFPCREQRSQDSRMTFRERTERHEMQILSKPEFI
# Tau fluor cs: counter-screen for tau fibril formation inhibitors; tau K18 P301L (four-repeat tau fragment) Alexa594 fluorescence, heparin fibrillization; actives 0.93% (n = 280,000); Potency, µM (doses to about 57.7 µM), for inactives: top-dose activity change, negative = decrease; further: nearly all actives have a fitted effect of over 55% in size
#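 Human K18 P301L tau (15 uM unlabeled plus 0.24 uM Alexa 594-labeled, final) in 100 mM sodium acetate pH 7 was mixed with compound and 20 uM heparin and incubated 6 hr at 37 C.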
# * = called active by the depositor; ? = inconclusive; . = no result shown; [ ] = dose if it differs, or a comment. The call rests on the fitted dose curve; in most records, active means well fitted curve in the direction sought with a large enough effect; inconclusive means small, poorly fitted or top-dose-only effect, or another doubt; inactive means no such curve, though single readings can be large; an effect the other way counts as inactive or inconclusive. On the % scale 0 is the no-effect control and ±100 the full control effect; potency means the concentration at half of the fitted maximal effect.
SMILES,Tau FP inhib,Tau ThT inhib,KinaseGlo FLuc,NPSR antagonist,Tau fluor cs
O=P(O)(OP(=O)(O)c1ccccc1)c1ccccc1 (tested in a mixture with another compound),.,.,-4%[7.66 µM],.,.
COc1cccc(C(=O)c2cn(CC(=O)Nc3cc(Cl)c(OC)cc3OC)c3nc(C)ccc3c2=O)c1,?,4%,.,.,-3%
CCOc1cccc(CC(=O)NCc2ccc3c(c2)CCN3C(=O)c2cccc(C)c2)c1OCC,-3%,?,.,.,-13%
COc1cccc2c1cc([N+](=O)[O-])c1c(C(=O)O)cc3c(c12)OCO3,-2%,14µM*,1%,.,?
COc1cccc(N=Nc2c(O)[nH]c(=S)[nH]c2=O)c1,-5%,7.1µM*,.,53%,-20%
O=[N+]([O-])c1ccc(N2CCCCC2)c2ncccc12,-15%,16µM*,5%,23%,?
Nc1ccccc1O.O.O=C(O)[C@H]1[O][Sb][O][C@H]1C(=O)O,.,.,-4%[7.66 µM],.,.
COc1ccc(C(=O)O[C@H]2CC[C@@]3(C)[C@H]4CC[C@H]5[C@]3(C[C@]3(O)[C@H]6CN7C[C@H](C)CC[C@H]7[C@](C)(O)[C@]6(O)[C@H](O)C[C@]53O)O[C@]24O)cc1OC,.,.,-4%[7.66 µM],.,.
CC(C)[C@@]1(NC(=O)[C@@H]2C[C@H]3c4cccc5[nH]cc(c45)C[C@@H]3N(C)C2)O[C@]2(O)[C@H]3CCCN3C(=O)[C@H](Cc3ccccc3)N2C1=O,.,.,1%[17.1 µM],.,.
COc1ccc(OC)c(N2C(=O)NC(=O)/C(=C\c3ccc([N+](=O)[O-])s3)C2=O)c1,?,11µM*,-7%,-23%,?
CC(=O)OC1CC(OC(C)=O)[C@]2(C)C(CC(OC(C)=O)[C@]3(C)C2CC[C@@]2(C)C(c4ccoc4)C[C@H]4O[C@]432)C1(C)C (some centres not stated),-7%,-2%,-6%,.,-13%
CN(C)c1ccc(NC(=O)Oc2ccccc2)cc1,?,14µM*,-9%,-11%[46.1 µM],?
CSc1nc(N)c(N=Nc2ccc([As](=O)(O)O)cc2)c(=O)[nH]1,-9%,20µM*,.,-15%,?
O=C1C=C2C(=CCOC2O)O1 (configuration not stated),2µM*,2.2µM*,-5%,.,-19%
N#CC(C#N)=NNc1ccc(OC(F)(F)F)cc1,?,7.9µM*,3%,.,?
NS(=O)(=O)c1ccc(N=Nc2c(O)[nH]c(=S)[nH]c2=O)cc1,-4%,5.6µM*,.,20%[7.67 µM],-13%
Nc1nc2c(ncn2[C@@H]2O[C@H](CO)[C@@H](O)[C@@H]2O)c(=[SH+])[nH]1.O=[N+]([O-])c1ccc(O)[c]([Hg])c1,.,.,2.8µM*,.,.
Cc1nc2ccccc2cc1C[N+]12CN3CN(CN(C3)C1)C2,.,.,0%[7.66 µM],.,.
COCCOC(=O)C1=C(C)OC(N)=C(C(=O)OC)C12C(=O)Nc1ccccc12 (configuration not stated),?,40µM*,-3%,-8%[46.1 µM],-21%
Nc1nnnn1CCO,.,.,-4%[7.66 µM],.,.
O=C(c1cn(Cc2ccccc2)c2ccccc12)C1CC1,7%,-20%,0%,10µM*,-26%
NCC(O)c1cc(O)c(O)cc1F (configuration not stated),?,11µM*,-4%,?,-28%
O=c1[nH]c(=S)[nH]c(O)c1N=Nc1cc2c(cc1[N+](=O)[O-])OCO2,2%,13µM*,-5%,-43%,-20%
O=C1NC(=O)C(=Cc2ccccc2Oc2ccc(F)cc2)C(=O)N1,3%,?,-1%,-2%,-4%
Cc1nonc1OCCNc1ccc([N+](=O)[O-])c2cccnc12,-11%,7.1µM*,3%,-27%,?
SMILES,Tau FP inhib,Tau ThT inhib,KinaseGlo FLuc,NPSR antagonist,Tau fluor cs
CC(C)[C@@]1(NC(=O)[C@H]2CC3c4cccc5[nH]cc(c45)C[C@H]3N(C)C2)O[C@@]2(O)C3CCCN3C(=O)[C@@H](Cc3ccccc3)N2C1=O (some centres not stated),?,?,.,.,2.5µM*[quencher]
COc1ccc2c(c1OC)C(=O)OC2C1c2cc3c(cc2CCN1C)OCO3 (configuration not stated),-3%,1%,0%,-19%[46.1 µM],-5%
CC1=NN(c2ccccc2)C(=O)C1/C=C1\C(=O)NC(=O)N(c2ccc(C)c(C)c2)C1=O (configuration not stated),3%,11µM*,-7%,-15%[46.1 µM],-23%
CC(C)Oc1ccc(C2C(C#N)=C(N)Oc3c2c(=O)oc2ccccc32)cc1 (configuration not stated),?,-11%,0%,-25%[46.1 µM],?
CC(C)OC(=O)Nc1cccc(Cl)c1,8%,-8%,-3%,.,-1%
CCN1C(=O)C(=Cc2ccc(C)s2)C(=O)N(CC)C1=S,?,14µM*,-9%,-53%,-29%
c1ccc(SSc2ccccc2)cc1,13µM*,25µM*,1%,-7%,-19%
NC(CCl)=N[C@H]1CN2CCC1CC2,.,.,-2%[7.66 µM],.,.
CC(C)C[C@H]1C(=O)N2CCCC2[C@]2(O)O[C@](NC(=O)[C@@H]3C=C4c5cccc6[nH]c(Br)c(c56)C[C@H]4N(C)C3)(C(C)C)C(=O)N12 (some centres not stated),12%,?,-3%,13µM*,?
O=S1(=O)N(CCN2CC=C(c3c[nH]c4cc(F)ccc34)CC2)c2cccc3c2N1CCC3,12%,?,-2%,?,8.9µM*[quencher]
O=C1NC(=S)NC(=O)C1=Cc1cccc2cc3ccccc3cc12,-16%,11µM*,-6%[7.66 µM],?,16µM*[quencher]
Cc1ccccc1-n1c(O)c(C=Nc2ccc(N(C)C)cc2)c(=O)[nH]c1=O,?,28µM*,1%,?,?
CCN(CC)c1ccc(CNc2nc3ccccc3n2C)cc1,4%,.,.,?,-12%
Cn1c(=O)c2[nH]cnc2n(C)c1=O.[CH2-][C@H](Cc1cccc2cc(C(=O)O)c(=O)oc12)OC.[Hg].[OH-],.,.,-1%[7.66 µM],.,.
COc1cc(CCN)c(OC)c(OC)c1,.,.,-6%[7.66 µM],.,.
NC1(P(=O)(O)O)CCCCC1,.,.,-1%[7.66 µM],.,.
C[C@H](NC(=O)[C@@H](N)Cc1ccc(O)cc1)C(=O)NCC(=O)N(C)[C@@H](Cc1ccccc1)C(=O)N[C@H](CO)CCS(C)=O (some centres not stated),-4%,5%,.,.,2%
COC1=CC23CCCN2CCc2cc4c(cc2C3C1O)OCO4 (configuration not stated),?,35µM*,-2%,.,?
Oc1ccc(/C=N/NP(=S)(c2ccccc2)c2ccccc2)cc1,?,?,-5%,-24%[46.1 µM],13µM*[quencher]
O=C(c1ccco1)c1cn(Cc2ccccc2Cl)c2ccccc12,-9%,-4%,-2%,10µM*,?
